Bioassay records: PubChem BioAssay, The Scripps Research Institute Molecular Screening Center
Only some compounds are listed: those with a hit (about 3.5% of all), similar ones and a draw of the others.
GPR151 activ = human GPR151 activation; Q8TDV0; PathHunter beta-arrestin GPR151 cells, luminescence; activation, % at 11.2 µM; 650,000 tested, 1% active; AID 1508602; in the data active means activation above about 4.9%;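 further: 0% = median of compound wells and 100% = cells with positive control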
FBW7 activator = activators of human E3 ligase FBW7; Q969H0; AlphaScreen FBW7–phospho-cyclin E peptide binding, activator screen; normalized activity (activation), % at 26.1 µM; 650,000 tested, 0.13% active; AID 1259310; in the data active means normalized activity above about 1.9%;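 further: purified mutant Fbw7 with reduced substrate affinity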
TEAD-YAP block = TEAD-YAP interaction inhibition; HEK-TIYL cells, TEAD-Gal4/YAP UAS-luciferase luminescence; inhibition, % at 9.12 µM; 640,000 tested, 1.4% active; AID 1259422; in the data active means inhibition above about 32%;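 further: 0% = median of test compound wells and 100% = reference inhibitor wells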
MITF inh = human MITF inhibition, primary screen; O75030; AID 1259374; 650,000 tested, 0.91% active; AlphaScreen MITF homodimerization, bead proximity signal; inhibition, % at 2.6 µM; in the data active means inhibition above about 50%;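 further: 0% = vehicle wells with protein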
MITF confirm = confirmation of human MITF inhibitors | shares compounds with MITF inh | AlphaScreen MITF homodimerization, biotin/His-MITF beads | inhibition, % at 2.6 µM | 4,700 tested, 16% active;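 active means inhibition above a cutoff derived from the DMSO control wells, cut at about 28% in these data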;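 further: 0% = MITF dimer wells with DMSO only; inhibitors lower the bead chemiluminescence by keeping MITF from dimerizing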
AlphaScreen DR = optically interferes with AlphaScreen signal in dose response | shares compounds with MITF inh | AlphaScreen optical interference counterscreen, cell-free | IC50, µM | 480 tested, 6% active; call rule not given here
AlphaScreen intf2 = AlphaScreen optical interference, counter-screen; shares compounds with MITF inh; LysRS AlphaScreen counterscreen, signal interference, triplicate; inhibition, % at 2.6 µM; 4,700 tested, 7.6% active; AID 1259376;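 active means inhibition above a cutoff derived from the DMSO control wells, cut at about 30% in these data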
GPR151 conf act = confirmation of human GPR151 activators; 6,700 tested, under 10 active; activation, % at 11.2 µM; GPR151 PathHunter beta-arrestin cells, luminescence, 90 min; % of EA-reagent control over plate median; shares compounds with GPR151 activ;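 active means mean percent activation across replicates above the confirmation screen cutoff of 4.91%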
GPR119 counter = activates human GPR119 in a GPR151 counter-screen | shares compounds with GPR151 activ | GPR119 PathHunter beta-arrestin cells, luminescence, 90 min; 0 = compound-well median, 100 = enzyme-acceptor control | activation, % at 11.2 µM | 6,700 tested, 0.3% active;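 active means mean percent activation in the counterscreen above 29.09%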;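 further: counterscreen on off-target GPR119 to flag nonselective hits from the GPR151 activator screen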
Target sequence (Q8TDV5 whole entry, looked up): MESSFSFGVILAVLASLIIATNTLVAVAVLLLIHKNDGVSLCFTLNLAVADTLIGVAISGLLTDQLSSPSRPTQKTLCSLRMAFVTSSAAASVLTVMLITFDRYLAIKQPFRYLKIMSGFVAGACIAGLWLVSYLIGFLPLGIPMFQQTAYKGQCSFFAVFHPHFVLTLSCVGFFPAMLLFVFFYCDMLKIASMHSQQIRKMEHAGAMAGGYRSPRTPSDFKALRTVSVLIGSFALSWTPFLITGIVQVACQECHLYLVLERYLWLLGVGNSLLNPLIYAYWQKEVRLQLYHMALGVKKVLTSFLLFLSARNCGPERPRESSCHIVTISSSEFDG
* = called active by the depositor; · = no result given; ! = not confirmed by another sample.

SMILES	GPR151 activ	FBW7 activator	TEAD-YAP block	MITF inh	MITF confirm	AlphaScreen intf2	others
COC(=O)C1=C(C(=O)OC)C2c3ccccc3C=CN2C(C(=O)OC)=C1C(=O)OC (stereo not given)	1	1	3	51*	51*	14
CN1CC=C(c2noc(CCC(=O)N3CCN(c4ncccn4)CC3)n2)CC1	-1	1	-9	17	·	·
CN1CCN(Cc2ccc(C(F)(F)F)cc2)CC1	0	0	1	56*	0	3
O=[N+]([O-])/C=C/c1ccccc1OCc1ccc(F)cc1	-1	1	-8	13	·	·
COc1cc(CN2CC3CC(C2)c2cccc(=O)n2C3)ccc1O (stereo not given)	0	1	-9	16	·	·
N#CC1=C(N)Oc2c(c(=O)oc3ccccc23)C1c1cccc(C(F)(F)F)c1 (stereo not given)	1	0	2	3	·	·
COC(=O)CNC(=O)c1cn(CCC#N)nc1-c1cccc(Br)c1	0	0	-8	9	·	·
CCC(CC)N1CCN(Cc2ccc(OC)c(OC)c2OC)CC1	-1	0	10	74*	1	4
CCN(CC)c1ncnc2c1ncn2[C@@H]1O[C@H](COP(=O)(O)OP(=O)(O)C(Br)(Br)P(=O)(O)O)C(O)[C@@H]1O (stereo not given in full)	3	0	·	73*	88*	-23	AlphaScreen DR=>6.5
COc1cc(C=C(C#N)C#N)cc(Br)c1O	-1	1	8	7	·	·
COc1ccc(CN2CCN(Cc3ccc(Br)cc3)CC2)cc1	0	0	9	85*	-2	14
COC1CCCCC1NCCc1cccc(F)c1 (stereo not given)	1	0	-2	29	·	·
CN1CCN(c2ccc([N+](=O)[O-])cc2C(F)(F)F)CC1	1	0	-2	5	·	·
CCCN(CCC)[C@@H]1CCc2c(F)ccc(O)c2C1	8.5*!	0	6	11	·	·	GPR151 conf act=-1;GPR119 counter=-7
CCOc1cccc(OCC)c2c(C)[n+](C)c(C)c1-2	0	0	-34	73*	79*	3	AlphaScreen DR=>5.1
Cc1ccccc1CN1CCN(Cc2ccc3c(c2)OCO3)CC1	0	0	12	58*	2	4
CN1CCN(c2cc(N3CCCCC3)c([N+](=O)[O-])cc2F)CC1	0	0	10	17	·	·
COC(=O)C1C2c3ccccc3C(c3ccccc32)C1C(=O)O (stereo not given)	1	0	7	0	·	·
CC(C)(C)c1cc(C=C(C#N)C#N)cc(C(C)(C)C)c1O	6.4*	0	91*	-5	·	·	GPR151 conf act=1;GPR119 counter=18
COC(=O)C1=NN(C(=O)C2C(C)(C)C2(C)C)C2C(=O)N(c3ccc(C)cc3)C(=O)C12 (stereo not given)	0	0	0	11	·	·
O=C(Cc1ccccc1)N1CCN(Cc2ccccc2Cl)CC1	1	0	13	57*	-6	0
CCC(C)N1CCN(C(=O)COc2cccc(C)c2)CC1 (stereo not given)	2	0	-10	44	·	·
CCC(C)N1CCN(Cc2ccccc2Br)CC1 (stereo not given)	-1	0	9	83*	10	9
OCCN1CCN(Cc2ccc(Cl)cc2Cl)CC1	0	0	8	51*	2	1
COc1ccc(CCNCc2ccc(OC)c(OC)c2)cc1	-1	0	6	51*	-1	-6
SMILES	GPR151 activ	FBW7 activator	TEAD-YAP block	MITF inh	MITF confirm	AlphaScreen intf2	others
CCOC(=O)c1cccc(NC(=O)CCc2nc(C3=CCN(C)CC3)no2)c1	2	1	12	9	·	·
CC(C)N1CCN(Cc2cccc(Br)c2)CC1	0	0	12	82*	14	13
Cc1ccccc1CN1CCN(Cc2ccc([N+](=O)[O-])cc2)CC1	0	0	1	63*	0	2
C=CCN1C[C@H](C)N([C@H](c2ccc(C(=O)N(CC)CC)cc2)c2cccc(OC)c2)C[C@H]1C	5.2*	0	·	2	·	·	GPR151 conf act=0;GPR119 counter=-4
OCCN1CCN(Cc2ccc(Cl)c(Cl)c2)CC1	2	0	5	83*	6	1
COc1cccc(CN2CCN(Cc3ccc(Cl)cc3)CC2)c1	3	0	-19	79*	17	17
Cc1ccccc1CN1CCN(Cc2cccc(F)c2)CC1	0	0	-1	80*	10	15
Cc1cc(N2CCN(C(C)C)CC2)nc(N)n1	0	0	-3	-8	·	·
CCOP(=O)(OCC)C(N)c1ccc(Cl)cc1 (stereo not given)	-2	0	0	-4	·	·
COc1ccccc1-n1c(/C=C/c2ccc([N+](=O)[O-])cc2)nc2ccccc2c1=O	-1	0	16	-15	·	·
CC1(C)C(C(=O)N2CCC(C3(CCc4ccccc4)NC(=O)NC3=O)CC2)C1(C)C (stereo not given)	-1	0	-5	9	·	·
C=CCN1C(=O)/C(=C\c2cc(Cl)c(O)c(OC)c2)C(=O)NC1=S	1	0	-2	-8	·	·
Cc1ccc(N2C(=O)CC(=O)NC2=O)cc1	-1	0	-1	83*	-3	4
C=CCN(CC#CCOc1ccccc1OC)CC=C	11*	0	-11	60*	7	12	GPR151 conf act=0;GPR119 counter=-4
CN1CC=C(c2noc(CCC(=O)Nc3ccc(F)cc3Cl)n2)CC1	-1	2	-5	31	·	·
COc1ccc(CN2CCN(CCO)CC2)c(OC)c1	0	1	10	5	·	·
CN1C2CCC1CC(OC(=O)CNCc1cccs1)C2 (stereo not given)	7.3*	0	0	52*	7	14	GPR151 conf act=0;GPR119 counter=5
Cc1ccccc1C1=NCC(=O)N(Cc2cccnc2)c2sc(C)c(C)c21	0	0	-12	-24	·	·
CSc1ccc(CN2CCN(Cc3ccccc3Cl)CC2)cc1	-2	-1	-5	33	·	·
O=c1c2ccccc2nc(-c2ccccc2F)n1-c1ccccc1Cl	0	0	13	11	·	·
O=C(C1CN(CCc2c[nH]c3ccccc23)CCN1)N1CCOCC1 (stereo not given)	5.1*	0	-2	7	·	·	GPR151 conf act=-1;GPR119 counter=-15
